DAX1 inh-1 = DAX1 (NR0B1) inhibition, primary screen; HEK293T StAR-luciferase reporter, SF-1/DAX-1 repression relief; inhibition, % at 6.8 µM; actives 1.1% (n = 370,000); AID 652010;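 active means inhibition above the mean over all tested compounds plus 3 SD, cut at about 3.6% in these data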;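 further: higher inhibition means more luminescence from relief of DAX-1 repression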
hgDAF-12 ag = hgDAF-12 agonism, primary luciferase screen | actives 1.8% (n = 370,000) | HEK293 GAL4-hgDAF12 UAS-luciferase reporter, agonist luminescence; normalized to butyrate control | activation, % at 6.8 µM;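 active means activation above a cutoff set at the mean of all screened compounds plus 3 SD, cut at about 10% in these data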
hcDAF-12 act = activates DAF-12 receptor from parasite H. contortus; HEK293 hcDAF-12 lit1-tk-luc reporter, luminescence; 0% DMSO, 100% Δ7-dafachronic acid; activation, % at 6.8 µM; actives 1.4% (n = 370,000);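 active means activation above the mean of all tested compounds plus 3 SD, cut at about 5.5% in these data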
DAX1 inh-2 = NR0B1 (DAX1) inhibition; HEK293 Gal4-DAX1 luciferase reporter, luminescence; inhibition, % at 6.75 µM; actives 0.99% (n = 340,000); AID 504766; P51843;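 active means inhibition above the mean over all tested compounds plus 3 SD, cut at about 4.2% in these data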;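 further: inhibition shows as a rise in luminescence from relieved DAX1 repression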
Target sequence (P51843 207-470 limits assumed): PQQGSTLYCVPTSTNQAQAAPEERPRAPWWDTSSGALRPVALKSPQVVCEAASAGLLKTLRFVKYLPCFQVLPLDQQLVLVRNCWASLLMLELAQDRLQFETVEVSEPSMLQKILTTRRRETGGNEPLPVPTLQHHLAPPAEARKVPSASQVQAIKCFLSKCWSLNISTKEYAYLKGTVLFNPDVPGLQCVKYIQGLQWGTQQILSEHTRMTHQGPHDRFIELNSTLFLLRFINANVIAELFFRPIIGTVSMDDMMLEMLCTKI
ssDAF12 agonist = activators of S. stercoralis DAF-12 nuclear receptor; HEK293 ssDAF-12/GRIP1 lit1-tk-luc reporter, luminescence; % of 3 µM dafachronic acid response; activation, % at 6.8 µM; actives 1% (n = 370,000); AID 652126;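 active means activation above the mean over all tested compounds plus 3 SD, cut at about 0.9% in these data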
Each line names hits and unclear results; the compound was inactive in the other large screens. In the library only some 4.1% were active in any assay of this set; here they are far more common.

COC(=O)c1ccc2nc(-c3cccc(Cl)c3)c(Cc3cccc(Cl)c3)n2c1	ssDAF12 agonist 0.9 (no result: DAX1 inh-2)
S=C1NCCN1c1ccc(Cl)cc1	none (no result: DAX1 inh-2)
CCOCc1c(C(=O)N2CCN(CC(=O)Nc3ccc(F)cc3)CC2)oc2ccccc12	ssDAF12 agonist 1.2
COc1ccc(NC(=O)CCC(=O)c2ccc(F)cc2)cc1	none
N#Cc1cccc(-n2cc(COC(=O)NCCc3ccccc3)nn2)c1	none (no result: DAX1 inh-2)
C/C(=C\c1ccccc1)C(=O)Nc1cc(C)on1	hgDAF-12 ag 11.0
CO/N=C/C(NC(=O)c1ccc(C(F)(F)F)cc1)C(=O)OC (centres undefined)	none
CCCC1CCC2(CCCN2CCOC(=O)Nc2ccccc2)CC1 (centres undefined)	none (no result: DAX1 inh-1, DAX1 inh-2)
OCCC1CN(CC#Cc2ccccc2)CCN1Cc1ccccc1F (centres undefined)	ssDAF12 agonist 1.6
C[C@H]1[C@@H](OC(=O)NCc2cccnc2)CC[C@@]23CCCN2C(=O)CCC[C@@H]13	none (no result: DAX1 inh-1, DAX1 inh-2)
O=C(c1ccccc1)c1cnc(Nc2ccccc2Cl)s1	DAX1 inh-2 6.8 (no result: DAX1 inh-1, hgDAF-12 ag, hcDAF-12 act, ssDAF12 agonist)
CC(C)=CCCC1(C)C=Cc2c(c(C)cc3c2[nH]c2cc(O)ccc23)O1 (centres undefined)	DAX1 inh-2 4.9
COc1cc(/C=C2\C(=O)N(C)C(=S)N2C)ccc1O	none
C[C@H](O)[C@@H]1C(=O)N2CCc3c([nH]c4c(-c5ccc6c(c5)OCO6)cccc34)[C@@H]2C[C@@H]1N(C)C(=O)OCc1ccccc1	none (no result: DAX1 inh-2)
O=C1C2C(CC3c4ccccc4CCN32)CN1c1ccccc1 (centres undefined)	none (no result: DAX1 inh-2)
COc1ccc(OC)c(NC(=O)c2ccc(NC(C)=O)cc2)c1	none
CCC(/C=C1\Sc2ccc(OC)cc2N1CCO)=C\c1sc2ccc(OC)cc2[n+]1CCO	none
COC(=O)[C@]1(CNC(C)=O)CC(=O)N(C)[C@@H]1c1ccccc1	none (no result: DAX1 inh-2)
COc1ccc(S(=O)(=O)N2CCCCCC2)cc1C(=O)N(C)CC(=O)Nc1ccc(Cl)c(Cl)c1	none
O=C(CSc1ccc(-c2ccccc2)nn1)N1CCCCC1	ssDAF12 agonist 1.0
COC(=O)C[C@@H]1CC[C@H]2[C@@H](COc3ccc(NC(=O)Nc4cccc(F)c4)cc3C(=O)N2C)O1	none (no result: DAX1 inh-2)
CC(=O)Oc1cccc(C(=O)Nc2ccc(NC(=O)c3cccs3)cc2)c1	DAX1 inh-1 4.5
O=C(NCc1cc(Cl)cc(Cl)c1)c1ccc2sc([C@@H]3O[C@H](CO)[C@H](O)[C@H](O)[C@H]3O)nc2c1	none (no result: DAX1 inh-2)
Cc1ccc(/C=C/C(=O)c2nc3ccccc3[nH]2)cc1	none
COc1cccc(OC)c1C(=O)Nc1ccc2c(c1)Cc1ccccc1-2	hcDAF-12 act 6.4
COc1ccc2ccccc2c1/C=N/Nc1ccc(Cl)c(C(=O)O)c1	none
Nn1c(SCc2cccc(Br)c2)nnc1-c1cccnc1	none
O=c1[nH]c2c(s1)C=Nc1ccccc1N2	hcDAF-12 act 6.2
O=C(CCc1ccccc1)NNC(=O)c1ccccc1Br	DAX1 inh-2 5.0
CCOc1ccccc1C(=O)NN1C(=O)CCC1=O	ssDAF12 agonist 1.0
COc1ccc2oc(-c3ccncc3)cc(=O)c2c1	none
Cc1cc(NC(=O)c2ccc(Cl)cc2)no1	hgDAF-12 ag 10.6
CCC(CC)CN1CCC(CN2C(=S)NC[C@@H]2CC(C)C)CC1	DAX1 inh-1 3.7
O=C(Nc1cnc2ccccn2c1=O)c1ccc(Cl)cc1	hgDAF-12 ag 12.8
CCCCN(C(=O)CSc1cc(C)c2ccc(OC)cc2n1)c1c(N)n(Cc2ccccc2)c(=O)[nH]c1=O	ssDAF12 agonist 4.8
Clc1ccc(OCc2nc(-c3ccncc3)no2)c(Cl)c1	hgDAF-12 ag 12, hcDAF-12 act 6.1
COc1ccc(-c2ccc(SC)nn2)cc1	DAX1 inh-1 4.4
Cc1cccc(-c2nnc(SCC(=O)Nc3cccc4ccccc34)n2Cc2ccco2)c1	none (no result: DAX1 inh-2)
CCN(CC)CCCNc1nc(-c2ccccc2)nc2ccccc12	none
CC(=O)N1CCN(c2nnc(-c3ccc(C)cc3)c3ccccc23)CC1	ssDAF12 agonist 1.1
Cc1cc(-c2cc(NC(=O)Cc3c[nH]c4ccccc34)ccc2Nc2cccnc2)ccc1F	none (no result: DAX1 inh-2)
Cc1cc(C)n(-c2cc(C(C)(C)C)nc3c(-c4ccccc4)cnn23)n1	hgDAF-12 ag 11, DAX1 inh-2 5.2
OC(COc1ccc2ccccc2c1Cl)CN1CCOCC1 (centres undefined)	hgDAF-12 ag 12
Cc1[nH]c2ccccc2c1CC(=O)Nc1ccc(Nc2cccnc2)c(-c2ccc(Cl)c(Cl)c2)c1	none (no result: DAX1 inh-2)

Assay outcomes from PubChem.
